# Assay outcomes from PubChem.
# PP1 counter: PP1-alpha (human) inhibition in PP5 counter-screen. P62136. purified PP1alpha, OMFP fluorescence. inhibition, % at 6.7 µM. 320,000 compounds, 0.9% hits;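 active means inhibition above the mean inhibition of all tested compounds plus 3 SD, computed separately for each screening campaign, cut at about 15% in these data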
# Target sequence (P62136 whole entry, looked up): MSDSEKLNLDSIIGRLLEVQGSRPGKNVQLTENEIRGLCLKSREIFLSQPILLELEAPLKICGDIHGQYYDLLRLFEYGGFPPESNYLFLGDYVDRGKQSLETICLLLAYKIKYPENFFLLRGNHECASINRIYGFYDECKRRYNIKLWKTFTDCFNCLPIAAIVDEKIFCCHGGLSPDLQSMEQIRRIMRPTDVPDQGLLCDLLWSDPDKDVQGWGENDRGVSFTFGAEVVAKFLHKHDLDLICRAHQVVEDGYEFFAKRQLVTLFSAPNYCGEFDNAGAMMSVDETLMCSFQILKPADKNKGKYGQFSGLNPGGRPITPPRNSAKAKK
# PAFAH1B2 FP inh: inhibitors of human PAFAH1B2; P68402; recombinant PAFAH1B2, FP-rhodamine activity probe, fluorescence polarization; inhibition, % at 3.39 µM; 340,000 compounds, 1.2% hits; AID 492953;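 active means inhibition above the mean of all tested compounds plus 3 SD, cut at about 24% in these data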;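 further: 0% = enzyme with DMSO and 100% = wells lacking PAFAH1B2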
# Target sequence (P68402 whole entry, looked up): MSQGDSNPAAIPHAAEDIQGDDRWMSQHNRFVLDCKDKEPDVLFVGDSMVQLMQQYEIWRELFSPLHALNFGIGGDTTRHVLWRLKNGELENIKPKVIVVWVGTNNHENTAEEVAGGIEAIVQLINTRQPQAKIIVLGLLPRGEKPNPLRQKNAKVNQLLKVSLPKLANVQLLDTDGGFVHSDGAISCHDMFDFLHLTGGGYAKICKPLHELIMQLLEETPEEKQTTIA
# PAFAH2 inh: PAFAH2 (human) inhibition; recombinant PAFAH2, FP-rhodamine activity probe, fluorescence polarization; AID 492956; 340,000 compounds, 0.99% hits; inhibition, % at 3.39 µM; Q99487;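 active means inhibition above the mean over all tested compounds plus 3 SD, cut at about 30% in these data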;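 further: inhibitors block probe labeling of enzyme so polarization drops; 0% = enzyme with DMSO and 100% = wells lacking PAFAH2 protein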
# PAFAH1B3 FP inh: blocks human PAF acetylhydrolase 1B catalytic subunit 3; Q15102; recombinant PAFAH1B3, FP-rhodamine probe, fluorescence polarization; inhibition, % at 3.39 µM; 340,000 compounds, 0.28% hits;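 active means inhibition above the screen-wide average of all tested compounds plus 3 SD, cut at about 25% in these data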;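 further: 0% = enzyme with DMSO only and 100% = wells lacking PAFAH1B3 protein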
# PP5 inh: blocks human protein phosphatase 5 activity; purified PP5c, OMFP substrate fluorescence; inhibition, % at 6.7 µM; 320,000 compounds, 0.18% hits; P53041;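 active means inhibition above the campaign's mean inhibition across all tested compounds plus 3 SD, cut at about 9.5% in these data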;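 further: 0% = DMSO only and 100% = 100 µM cantharidin control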
# pPAFAH inh: pPAFAH (human) enzyme inhibition; Q13093; recombinant pPAFAH, FP-rhodamine probe fluorescence polarization; inhibition, % at 3.39 µM; 330,000 compounds, 1.5% hits; AID 463082;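 active means inhibition above the mean inhibition across the screen plus 3 SD, cut at about 25% in these data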;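 further: inhibitors block binding of the rhodamine activity-based probe so polarization drops; 0% = enzyme with DMSO and 100% = wells lacking pPAFAH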
# PP1 confirm: confirmation of human PP1 phosphatase inhibitors; shares compounds with PP1 counter; purified PP1alpha, OMFP substrate fluorescence; inhibition, % at 6.7 µM; 1,900 compounds, 52% hits; AID 2358;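 active means mean PP1 inhibition above a set limit taken from the earlier primary screen, cut at about 15% in these data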
# PP5 counter: inhibits human PP5 phosphatase in PP1 counter-screen; shares compounds with PP1 counter; purified PP5c, OMFP fluorescence; inhibition, % at 6.7 µM; 1,900 compounds, 4% hits; AID 2360;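 active means mean PP5 inhibition over triplicate wells above about 9.5% taken from the earlier PP1 screen, limit read from the data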
# * marks the source's active call; other numbers are inactive results; nt = no result given. An excerpt weighted towards active compounds, which were near 3.4% of everything screened.
SMILES,PP1 counter,PAFAH1B2 FP inh,PAFAH2 inh,PAFAH1B3 FP inh,PP5 inh,pPAFAH inh,PP1 confirm,PP5 counter
CC(C)Cn1c(N)c(C(=O)COC(=O)/C=C/c2ccccc2)c(=O)n(C)c1=O,37*,0,5,-10,3,0,0,-1
CCOC(=O)c1sc(N)c(C(=O)OCC)c1COC(=O)C1CC(=O)N(Cc2ccco2)C1 (stereo unspecified),0,1,-2,-1,1,6,nt,nt
Cc1ccc(Oc2nnc(-c3ccc(C)cc3)c3ccccc23)cc1,41*,-1,9,-6,2,5,-8,-8
CC(C)(C)CC(C)(C)c1ccc(OCCOCC[N+](C)(C)Cc2ccccc2)cc1,21*,21,2,-9,2,26*,0,3
O=C(CCN=C1NS(=O)(=O)c2ccccc21)OCc1nnc(-c2ccccc2)o1,-6,-1,4,0,1,1,nt,nt
COc1ccccc1C(=O)Nc1ccc2oc(-c3ccc(F)cc3)nc2c1,19*,-2,-2,0,-1,2,12,-7
COc1ccccc1NS(=O)(=O)c1ccc(C(N)=O)cc1,-2,3,-4,1,1,-3,nt,nt
CN(Cc1ccccc1)S(=O)(=O)c1ccc(C(=O)Nc2nnc(C3CC3)o2)cc1,36*,0,-16,5,2,14,31*,0
CCOC(=O)CC(NC(=O)c1cc2cccc(OC)c2oc1=O)c1ccc(OC)cc1 (stereo unspecified),6,4,3,6,0,3,nt,nt
COP(=O)(OC)C(NC(=O)Nc1ccccc1)c1ccccc1 (stereo unspecified),-3,0,0,3,-2,-2,nt,nt
O=C(/C=C/c1ccccc1)NC(=S)NNC(=O)Cc1cccs1,24*,2,2,7,-1,5,17*,-4
Nc1c(-c2cccc(Cl)c2)cnn1-c1ccccc1,-1,3,2,-3,3,8,nt,nt
O=C1N[C@@H](Cc2ccccc2)C(=O)N2[C@H]1C[C@]1([C@]34C[C@H]5C(=O)N[C@@H](Cc6ccccc6)C(=O)N5[C@H]3N(S(=O)(=O)c3ccccc3)c3ccccc34)c3ccccc3N(S(=O)(=O)c3ccccc3)[C@H]21,30*,-11,-6,-15,1,-12,23*,-4
Cc1ccc(S(=O)(=O)N(CC(=O)N/N=C/c2ccccc2C(=O)O)c2cc(Cl)cc(Cl)c2)cc1,19*,1,24,8,1,-7,19*,1
CC(=O)N1CC(=O)N(c2ccccc2)C1=O,-1,-1,0,4,0,6,nt,nt
COc1ccccc1CNC(=O)C(NS(=O)(=O)c1ccc2c(c1)oc(=O)n2C)C(C)C (stereo unspecified),27*,-6,4,0,0,1,-3,-1
C#CCOCCOCCOCCNc1nc(N2CCN(C(=O)CCCCCCCCCCNC(=O)[C@H]([C@@H](C)CC)n3cc(CCCCCN)nn3)CC2)nc(N2CCN(C(=O)CCCCCCCCCCNC(=O)[C@@H]([C@H](C)O)n3cc(C)nn3)CC2)n1,54*,3,1,-5,4,2,41*,0
CC(C)CC(=O)Nc1ccc(C(=O)Cn2nc(C(=O)O)c3ccccc3c2=O)cc1,20*,0,0,-2,2,4,23*,0
O=C(O)c1cc(-c2ccccc2)n(-c2ccc(Cl)cc2Cl)n1,38*,12,-3,11,1,-1,36*,-2
Cc1ccccc1Nc1nc(NCc2ccco2)c2ccccc2n1,25*,0,6,-1,4,-2,-2,0
COc1cnc(-c2ccccn2)nc1Sc1c(Cl)cccc1Cl,50*,3,4,0,5,9,41*,1
COc1ccc2nc(C)cc(N/N=C/c3cccc(OC)c3O)c2c1,1,6,-1,12,1,14,nt,nt
COc1cc(OC)nc(NC(=O)CS(=O)(=O)c2ccccc2)n1,30*,1,2,0,0,-1,-3,-1
c1ccc(OCCOCCN2CCOCC2)cc1,-1,-2,2,6,-1,-6,nt,nt
COc1ccc(C(=O)N[C@H](C(=O)OCCCOC(=O)[C@@H](NC(=O)c2ccc(OC)cc2)C(C)C)C(C)C)cc1,nt,-1,0,5,nt,nt,nt,nt
SMILES,PP1 counter,PAFAH1B2 FP inh,PAFAH2 inh,PAFAH1B3 FP inh,PP5 inh,pPAFAH inh,PP1 confirm,PP5 counter
O=C(O)c1cccc(N/N=C/c2ccc(F)c(F)c2)c1,1,-1,3,1,0,9,nt,nt
O=C(Nc1ccc(Br)cc1)c1ccc(N2C(=O)C3CC=C(Cl)CC3C2=O)cc1 (stereo unspecified),27*,-7,-16,-12,3,0,26*,-3
CCOC(=O)N/N=C/c1cc(OC)c(O)c(OC)c1,1,8,8,-1,-2,-2,nt,nt
COc1ccc(S(=O)(=O)Nc2cccc3c2O[C@H](CN(C)Cc2ccc(-c4ccccc4)cc2)[C@@H](C)CN([C@H](C)CO)C3=O)cc1,nt,8,7,-1,nt,19,nt,nt
COc1cccc(N2C(=O)c3cccnc3C2O)c1 (stereo unspecified),nt,1,-6,4,nt,nt,nt,nt
CC[n+]1c(/C=C/N(C)c2ccccc2)n(-c2ccccc2)c2ccc(-c3nc4ccccc4s3)cc21,36*,0,-9,1,2,17,8,0
O=C(COC(=O)C1CCC1)NCc1ccc(Cl)cc1Cl,-5,4,13,0,2,5,nt,nt
CCc1ccc(/C(C)=N/NC(=O)CNC(=O)/C=C/c2ccco2)cc1,1,-6,-1,5,-6,15,nt,nt
CN(C)c1ccc(N=Nc2ccc(S(N)(=O)=O)cc2)cc1,20*,3,-3,9,4,10,13,-4
CCCCCOc1ccc(C2C(C(=O)c3ccc(C)o3)=C(O)C(=O)N2c2cc(C)on2)cc1 (stereo unspecified),24*,4,9,8,1,17,32*,0
COc1ccc(C2Cc3ccccc3C(=O)O2)cc1 (stereo unspecified),2,3,1,1,-1,4,nt,nt
Cn1nc(C(F)(F)F)c(-c2ccc(Br)cc2)c1NC(=O)Nc1ccc(F)cc1F,2,1,1,2,5,-13,nt,nt
c1cc2c3c(cccc3c1)NC1(CCCCCC1)N2,21*,-5,0,-1,1,17,21*,7
C/C(=N\NC(=O)CSc1nc(C)[nH]c1[N+](=O)[O-])c1ccc(F)cc1,-3,2,-4,6,2,6,nt,nt
COC(=O)c1ccccc1S(=O)(=O)N1CCC(C(=O)OCC(=O)c2ccccc2OC)CC1,-2,2,5,4,4,-1,nt,nt
CCc1ccc(O)c(N=Cc2ccccc2O)c1,0,2,9,6,1,13,nt,nt
c1ccc(Cn2nnc(CNc3ccccc3)c2-c2c(CNc3ccccc3)nnn2Cc2ccccc2)cc1,23*,-3,-4,5,4,10,4,1
